Assay results reported in PubChem BioAssay (EPA / NIEHS).
Several values for one entry are separate records, joined by “and”; a condition that tells them apart may be missing. Equal entries are not always repeated. Activity calls are given as the source filed them. How the source made its calls: active means hit-call score of the fitted dose curve at least 0.9, where 1 is the maximum; inactive means score below 0.9.

Experiment: CCTE_Shafer_MEA_acute_firing_rate_mean: CCTE's Neural Acute Assay for Mean Firing Rate, Shafer Lab (AID 2284009)
Procedure: CCTE_Shafer_MEA_acute assay is conducted using Axion Biosystems 48 well microelectrode array (MEA) plates and Maestro recording system. Each well of the MEA plate contains a grid of 16 microelectrodes embedded in the culture surface. Electrically active cells, such as neurons, can be cultured over the electrodes, and electrical activity in these cells can be recorded extracellularly. The spontaneous firing of neurons is captured from each electrode on a microsecond timescale providing both temporally and spatially precise data. […] The CCTE_Shafer_MEA_acute assay uses primary cultures of rat cortical neurons. As these cultures mature over time, neural networks develop functional activity and form cohesive networks in which electrical activity can be highly coordinated. Baseline 40-minute recordings are made on days post-plating 13 or 15, followed by a secondary 40-minute recording after chemical exposure.CCTE_Shafer_MEA_acute_firing_rate_mean is a component of the CCTE_Shafer_MEA_acute assay. It measures the frequency number of spikes (action potential firings) as the total number of spikes divided by the length of the recording in a microelectrode array (MEA) using Axion Biosystems Maestro 768 channel amplifier with the AxIS adaptive spike detector. The firing rate is divided by the number of electrodes to report a well-mean value. The recordings before and after chemical treatment are used to calculate a percent change in the mean firing rate in each well.Data from the assay component CCTE_Shafer_MEA_acute_firing_rate_mean was analyzed into 1 assay endpoint. This assay endpoint, CCTE_Shafer_MEA_acute_firing_rate_mean, was analyzed in the negative analysis fitting direction relative to DMSO as the negative control and baseline of activity. Using a type of functional reporter, gain or loss-of-signal activity can be used to understand electrical activity.
Spontaneous activity in the cortical cultures was recorded using an Axion Biosystems Maestro 768 channel amplifier and Axion Integrated Studios (AxIS) v1.8 (or later) software. The amplifier recorded from all channels simultaneously (gain = 1200 x; sampling rate = 12.5 kHz/channel): raw signals were filtered with a Butterworth band-pass filter (300-5000 Hz), which filters out slower local field potentials leaving only fast potentials, i.e., "spikes", arising from extracellular currents associated with action potentials (Pine 2006; Wheeler and Nam 2011). On-line spike detection of filtered signals was conducted with the AxIS adaptive spike detector, using a threshold of 8x the root mean squared (rms) noise on each channel. Any electrodes with rms noise levels greater than 5 uV were grounded (e.g., no data were recorded). Once grounded, an electrode was grounded for the duration of the experiment. All recordings were conducted at 37 C. Wells were deemed usable if on the day of the exposure >/= 10 electrodes were active (defined as >/= 5 spikes/min). On DIV 13 or 15, a minimum of three wells from one cortical culture preparation were treated with each compound (0.03-40 uM). Prior to recording baseline activity, each mwMEA plate was placed in the Maestro at 37 C and allowed to sit for 20 min while firing rates stabilized. Baseline activity (40 min) was recorded before the addition of each compound. An additional 40 min of spontaneous activity was recorded in the presence of each compound. Changes in network parameters relative to baseline were assessed following compound treatment.

Q: With Cc1ccc(N)c(N)c1 as the molecule, how does the outcome read?
A: Its outcome is “inactive”.

Q: With COC(=O)Nc1nc2ccccc2[nH]1 as the molecule, how does the outcome read?
A: The outcome was “inactive”.

Q: For N#CC(Br)Br, which outcome is on record?
A: Its outcome is “inactive”.

Q: With c1ccc(N=Nc2ccccc2)cc1 as the molecule, how does the outcome read?
A: Its outcome is “inactive”.

Q: Which AC50 does the source give for Clc1ccc(C(c2ccc(Cl)cc2)C(Cl)Cl)cc1 here?
A: The AC50 was 2.94 µM (active).

Q: Which AC50 does the source give for O=C(N[C@H](c1ccccc1)[C@@H]1CN2CCC1CC2)c1c(Cl)ccc(C(F)(F)F)c1Cl here?
A: The AC50 was 1.55 µM (active).

Q: For ClC1=C(Cl)C2(Cl)C3C(Cl)C=CC3C1(Cl)C2(Cl)Cl (stereo not given), which AC50 is on record?
A: Its AC50 is 7.53 µM (active).

Q: For CC(C)COC(=O)c1ccccc1C(=O)OCC(C)C, which AC50 is on record?
A: Its AC50 is 7.16 µM (active).

Q: Which outcome does the source give for CC(C)(OOC(C)(C)c1ccccc1)c1ccccc1 here?
A: Its outcome is “inactive”.

Q: Which outcome does the source give for ClCCOCCCl here?
A: The outcome was “inactive”.

Q: For CCCCCCCCn1sccc1=O, which outcome is on record?
A: Its outcome is “inactive”.

Q: With Clc1ccc(C(c2ccc(Cl)cc2)C(Cl)(Cl)Cl)cc1 as the molecule, how does the outcome read?
A: Its outcome is “inactive”.

Q: For c1ccc(NNc2ccccc2)cc1, which outcome is on record?
A: The outcome was “inactive”.

Q: With CCCCCOC(=O)c1ccccc1C(=O)OCCCCC as the molecule, how does the AC50 read?
A: The AC50 was 2.58 µM (active).

Q: For CC(C)(C)C(O)(CCc1ccc(Cl)cc1)Cn1cncn1 (stereo not given), which AC50 is on record?
A: Its AC50 is 3.75 µM (active).

Q: With CCCCOC(=O)c1ccccc1C(=O)OCc1ccccc1 as the molecule, how does the AC50 read?
A: Its AC50 is 3.11 µM (active).

Q: Which AC50 does the source give for CCC(C)c1ccc(O)cc1 (stereo not given) here?
A: The AC50 was 20 µM (active).

Q: For O=[N+]([O-])C(Br)(CO)CO, which AC50 is on record?
A: The AC50 was 33.9 µM (active).

Q: Which outcome does the source give for O=P(OCCCl)(OCCCl)OCCCl here?
A: The outcome was “inactive”.

Q: With CCC[CH2][Sn]([Cl])([CH2]CCC)[CH2]CCC as the molecule, how does the AC50 read?
A: Its AC50 is 40.3 nM (active) and 70.2 nM (active).

Q: For CCN(CC)CCO, which outcome is on record?
A: Its outcome is “inactive”.

Q: Which outcome does the source give for ClC1=C(Cl)[C@]2(Cl)[C@H]3[C@H]([C@@H]4C=C[C@H]3C4)[C@@]1(Cl)C2(Cl)Cl here?
A: Its outcome is “inactive”.

Q: For C[N+](C)(C)CC1CO1 (stereo not given), which outcome is on record?
A: The outcome was “inactive”.

Q: Which outcome does the source give for O=Cc1ccco1 here?
A: Its outcome is “inactive”.

Q: With CC(C)(O)c1cnn2c(-c3ccc(F)c(-c4c(F)cccc4C#N)c3)cnc2n1 as the molecule, how does the AC50 read?
A: Its AC50 is 0.789 µM (active).

Q: For O=[N+]([O-])c1ccc(Oc2ccc(Cl)cc2Cl)cc1, which AC50 is on record?
A: The AC50 was 9.76 µM (active).

Q: Which outcome does the source give for Cc1cc(N=Nc2ccccc2C)ccc1N here?
A: The outcome was “inactive”.

Q: With O=C(Oc1ccc(Br)cc1)N1CCN2CCC1CC2 as the molecule, how does the outcome read?
A: Its outcome is “inactive”.

Q: With [Cl-].[Cl-].[Hg+2] as the molecule, how does the AC50 read?
A: Its AC50 is 31 µM (active).

Q: For CCN(CC)N=O, which outcome is on record?
A: Its outcome is “inactive”.
